High-throughput results (PubChem BioAssay)
MCF10A rerep: DNA re-replication induction in MCF 10a cells | MCF 10A DNA re-replication, Hoechst nuclear intensity, 48 h | Potency, µM (top dose mostly 46.1 µM), for inactives: at the top dose activity, positive = re-replication, usual class: activators | 350,000 compounds, 2.9% hits | AID 624296; also: potency is read from the fitted curve at half-maximal effect; % of control where 0% means no effect; nearly all actives have a fitted effect of over 50% in size
ATXN2 expr inh: ATXN2 expression inhibition; HEK-293 ATXN2-luciferase reporter, luminescence, 24 h; Potency, µM (series often up to 57 µM), inactives show at the highest dose activity change, negative = inhibition, usual class: inhibitors; 360,000 compounds, 0.72% hits; also: potency is read from the fitted curve at half-maximal effect; % is scaled to controls: 0 for no effect and ±100 for the full control effect; nearly all actives have a fitted effect of over 55% in size
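ATXN2-luciferase reporter cells (luciferase flanked by upstream and downstream ATXN2 gene portions) were treated 24 h at 37 °C with compounds at up to 57 uM. SteadyGlo luminescence gave expression; GF-AFC fluorescence gave viability.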
ATXN viability: viability counter-screen for ATXN expression inhibitors; 400,000 compounds, 0.49% hits; Potency, µM (series often up to 56.7 µM), hits mostly cytotoxic; S2 cells (HEK-293 line with an ATXN2-luciferase reporter) viability, CellTiter-Fluor protease fluorescence, 24 h; also: potency is read from the fitted curve at half-maximal effect; nearly all actives have a fitted effect of over 40% in size
IL1B secr inh: inflammasome signaling inhibition, IL-1 beta readout; THP-1 LPS/ATP IL-1B secretion, AlphaLISA, 16 h; active compounds read low; activity change, % at 57.5 µM; 360,000 compounds, 4.7% hits; AID 743279; in the data active = activity change below about -50%; inconclusive = mostly about -30% to -49%; also: % is scaled to controls: 0 for no effect and ±100 for the full control effect
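Secreted IL-1B measured by AlphaLISA bead assay after 16 h compound exposure of THP-1 cells; compounds (final up to 57.5 uM) added 1 h before LPS (250 ng/mL) and ATP (1.25 mM) stimulation; lower signal means less secretion.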
PINK1 modulator: changes PINK1 expression. Potency, µM (series often up to 76.6 µM), inactives show at the highest dose activation (PINK1 increase), hits mostly activators. 410,000 compounds, 0.2% hits. AID 624263. PINK1 immunofluorescence, high-content cytometry, 24 h; active = well fitted activation curve with a large enough effect; inconclusive = small, poorly fitted or top-dose-only effect; cell line not stated here; also: potency is read from the fitted curve at half-maximal effect; % of control where 0% means no effect; nearly all actives have a fitted effect of over 65% in size
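PINK1 protein, normally rapidly degraded, was detected by immunofluorescence after 24 hour compound treatment of a stable cell line. Titration data (5 concentrations) came from laser-scanning cytometry, with CCCP-treated wells as controls.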
SW480 rereplic: induces DNA re-replication in SW480 colon adenocarcinoma cells. SW480 DNA re-replication, Hoechst DNA content imaging, 48 h. Potency, µM (top dose mostly 46.1 µM), inactives show at the top dose re-replication activation, actives largely listed as activators. 340,000 compounds, 1.8% hits; also: potency is read from the fitted curve at half-maximal effect; % of control where 0% means no effect; nearly all actives have a fitted effect of over 55% in size
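Per well, 250 cells were exposed to pinned compound for 48 hr. Nuclear DNA was visualised with Hoechst (40 min, 37 C) and total object intensity recorded by fluorescence scanning.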
The depositor's hits bear a star; i = inactive; ? = inconclusive; nt = no result shown; [ ] = another dose, or the depositor's remark. This is a sample that favours compounds with a hit; in the whole collection about 7.1% have one here. Unless noted, calls follow the shape of the dose curve; as a rule, active = well fitted curve in the direction sought with a large enough effect; inconclusive = small, poorly fitted or top-dose-only effect, or another doubt; inactive = no such curve, though single readings can be large; an effect the other way counts as inactive or inconclusive.

SMILES	MCF10A rerep	ATXN2 expr inh	ATXN viability	IL1B secr inh	PINK1 modulator	SW480 rereplic
N#CCC(=O)N/N=C/c1cn(Cc2ccc(Cl)cc2Cl)c2ccccc12	12µM*	-1%	i	nt	6%	?
CC(=O)N1c2ccc(S(=O)(=O)NCC3CCC(C(=O)Nc4ccc(C)cc4)CC3)cc2CC1C (centres undefined)	nt	nt	nt	nt	3%	nt
Cc1[nH][nH]c(=O)c1C(c1c(C)[nH][nH]c1=O)c1cn(Cc2ccc(F)cc2)c2ccccc12	?	-27%	i	-101*	-4%	9.2µM*
O=[N+]([O-])c1ccccc1S(=O)(=O)N1CCN(c2nc(-c3ccccc3)nc3ccccc23)CC1	nt	nt	nt	nt	1%	nt
Cc1ccc(NC(CNS(=O)(=O)c2ccc(Cl)cc2)c2ccccc2)cc1 (centres undefined)	?	?	i	?	0%	5%
COc1ccc(NC(=O)CCCn2nc(C)c3sc4ccccc4c3c2=O)cc1	nt	nt	nt	nt	6%	nt
COc1cc(C(=S)N2CCOCC2)ccc1OC(=O)c1ccccc1C	6%	-20%	i	-7	0%	18µM*
Cc1csc(NC(=O)c2cn3ccccc3n2)n1	6%	4µM*	i	2	1%	?
CCc1ccccc1NC(=O)c1cnn(-c2ccccc2)c1C	8%	18%	i	-93*	-1%	0%
COc1ccccc1CN1C2CCCC1CC(NC(=O)/C=C/c1ccccc1)C2 (centres undefined)	7%	-1%	i	-77*	2%	4%
Cc1cc2oc(=O)cc(Cn3ncc(Cl)c(Cl)c3=O)c2cc1Cl	7.3µM*	25µM*	nt	-101*	-3%	2.6µM*
Cc1ccccc1/C=C1\CCCc2ccccc2C1=O	?	33%	i	0	-2%	18%
COc1ccc(-c2noc(CSc3nnc(C)n3-c3ccc(C)cc3)n2)cc1	nt	nt	nt	nt	1%	nt
CCc1ccc(-c2cc(C(=O)N3N=C(C(F)F)CC3(O)C(F)F)c3ccccc3n2)cc1 (centres undefined)	9.2µM*	-2%	?	0	?	9%
CC(=O)Nc1ccc(N2C(C(C)=O)=NN(c3ccc(Cl)cc3)C2c2sccc2C)cc1 (centres undefined)	23µM*	0%	i	-7	-4%[38.3 µM]	?
CN1CCO/C1=C(\C(Cl)=C(Cl)Cl)[N+](=O)[O-]	-33%	-4%	i	-8	-1%	6%
CCc1ccccc1NC(=O)Cn1c(=O)nc(-c2ccccc2)c2ccccc21	nt	nt	nt	nt	0%	nt
C/C(=C\C(=O)c1ccc(Br)cc1)Nc1ccc(Cl)cc1	9%	nt	i	0	0%	2%
CC(C)Sc1ncc(Cl)c(C(=O)N(Cc2ccc(F)cc2)C2CCS(=O)(=O)C2)n1 (centres undefined)	nt	3%	i	nt	0%	nt
O=C(O)CCC(=O)c1ccc2c(c1)OCCO2	3%	17%	i	-1	0%	2%
CCOc1ccccc1NC(=O)CSc1nc2c(oc3ccccc32)c(=O)n1-c1ccc(F)cc1	nt	12%	i	nt	0%	nt
CC1(C)Cc2c(sc(NC(=O)c3ccc4c(c3)OCCO4)c2C(N)=O)C(C)(C)N1	1%	-24%	i	-67*	-2%	20%
Cc1c(Cl)cccc1NC(=O)CC(c1cccs1)N1Cc2ccccc2C1=O (centres undefined)	nt	-30%	i	nt	-5%	nt
Cc1ccc2cc(CN(CCc3ccccc3)C(=S)NCCCN(C)C)c(=O)[nH]c2c1	?	?	?	?	-1%	?
O=S(=O)(c1ccc(N2CCC(c3ccc(Cl)cc3)=N2)cc1)N(CCO)CCO	?	-27%	nt	?	0%	0.58µM*
SMILES	MCF10A rerep	ATXN2 expr inh	ATXN viability	IL1B secr inh	PINK1 modulator	SW480 rereplic
CSc1ccc(/C=C/C(=O)c2ccc(NC(=O)C(C)C)cc2)cc1	?	-13%	i	?	-2%	?
O=C(C1CCCCC1)N1CC(=O)N2CCCc3ccccc3C2C1 (centres undefined)	nt	-14%	i	nt	nt	nt
CC(=O)Nc1c(S(=O)(=O)c2ccccc2)c2nc3ccccc3nc2n1Cc1ccccc1	-3%	23%	i	-12	-1%	-1%
Cc1nc(NCc2cccc3c2OCO3)sc1-c1ccn(CC2CCCN(C)C2)n1 (centres undefined)	nt	nt	i	nt	0%	nt
Cc1cc(C)cc(NC(=O)CSc2nc3c([nH]c4ccccc43)c(=O)n2-c2ccc(F)cc2)c1	nt	1%	i	nt	3%	nt
Cc1ccc(/C=C/C(=O)NCCc2cccc(Cl)c2)o1	?	12%	i	-65*	2%	?
CCn1ncc(C2=NOC(C(=O)NCc3ccc(Cl)cc3)C2)c1C (centres undefined)	?	-20%	?	55	6%[38.3 µM]	3.7µM*
Cc1ccc(C)c(NC(=O)Nc2csc3c2CCCC3)c1	nt	nt	nt	nt	9%	nt
Cc1ccc(N(C(=O)c2sc(C)nc2C)C(C(=O)NCc2ccco2)c2ccccc2)cc1 (centres undefined)	5%	1%	i	-54*	nt	-17%
O=C(Nc1ccc(S(=O)(=O)N2CCOCC2)cc1)c1ccc(S(=O)(=O)N2CCOCC2)cc1	-1%	2%	i	22	2%	-19%
O=C(/C=C/c1ccc(-c2ccccc2[N+](=O)[O-])o1)c1ccc(Br)cc1	?	?	i	-66*	11%[38.3 µM]	?
C=Cc1ccc(Cn2c(C)c(CNCCc3ccc(OCC)cc3)c(C(=O)O)c2C)cc1	nt	-22%	?	nt	2%	nt
COc1cc(/C=N/N=C(N)N)ccc1OCc1ccccc1Cl	45%	?	?	-66*	0%	?
N#Cc1c(NC(=O)c2ccccc2)sc2c1CCC2	?	25%	i	20	7%	10µM*
O=C(Nc1cccc(Cl)c1N1CCCCC1)c1ccc2c(c1)OCCO2	?	-15%	i	-4	14%	0%
COCCCNC(=O)c1ccc(Cn2c(=O)c3ccccc3n(CC(N)=O)c2=O)cc1	nt	6%	i	nt	2%	nt
O=S(=O)(NCCc1ccccc1)c1cccc2nsnc12	5.2µM*	7%	i	-12	nt	?
CCCCOc1ccc(C(=O)Nc2ccc3c(c2)CCCN3S(=O)(=O)c2ccc(C)cc2)cc1	nt	-8%	i	nt	1%	nt
Cc1cccc(CCN(C(=O)c2csnn2)C(C(=O)NC2CCCC2)c2ccco2)c1 (centres undefined)	-3%	-2%	i	-85*	0%	14%
C=CCC[C@H](Cc1ccc(F)cc1)C(=O)OC[C@@H](Cc1c[nH]c2ccccc12)NC(=O)[C@@H](CC=C)CC(=O)N(CCO)Cc1ccccc1	?	?	16µM*	-62*	2%	?
COc1ccc(N/C=C(\C=C\C#N)S(=O)(=O)c2ccccc2)cc1	3.7µM*	nt	?	-2	?	?
CCn1cc2nc(SCC(=O)Nc3ccc(C)cc3)n(Cc3ccc(C)cc3)c(=O)c2n1	nt	-18%	?	nt	1%	nt
O=C(NCC1(N2CCCCC2)CCCC1)c1cnn(-c2nccc(-c3cccs3)n2)c1C1CC1	nt	nt	i	nt	-1%	nt
